According to PubChem BioAssay AID1159580 (chemical genetic matrix, 2015):
Hit rate of the full screen: of about 5,500 compounds, about 2,000 (36%) were called active. Not shown: some 18% with an inconclusive outcome. No stated cut-off is given here; in the data, active means normalized growth mostly below about 0.91 (no sharp cut-off); inconclusive means no clear call, values can overlap the other calls; inactive means mostly above about 0.92. This is one part of the list.

Assay: chemical genetic growth profiling, strain panel (AID 1159580);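 further: tested at 20 µM; growth read once vehicle control cultures reached saturation at 30 °C; 1 = growth at the plate median or of vehicle wells; lower values mean less growth of the strain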
Conditions: growth OD

Measured: normalized growth

CC(C)c1c(O)ccc2c1CCC1C(C)(C)CCC[C@]21C (some centres not stated)
active: S. cerevisiae deletion strains, locus YJR066W, strain TOR1, hits give low values 0.709 | S. cerevisiae deletion strains, locus YKL009W, strain mrt4, hits give low values 0.822 | S. cerevisiae deletion strains, locus YKL085W, strain MDH1 (second series), hits give low values 0.358 | S. cerevisiae deletion strains, locus YKL085W, strain MDH1, hits give low values 0.358 | S. cerevisiae deletion strains, locus YKL160W, strain elf1, hits give low values 0.729 | S. cerevisiae deletion strains, locus YKL190W, strain CNB1, hits give low values 0.0594 | S. cerevisiae deletion strains, locus YKR001C, strain vps1, hits give low values 0.0785 | S. cerevisiae deletion strains, locus YKR091W, strain srl3, hits give low values 0.78 | S. cerevisiae deletion strains, locus YLL001W, strain dnm1, hits give low values 0.819 | S. cerevisiae deletion strains, locus YLL026W, hits give low values 0.263 | S. cerevisiae deletion strains, locus YLL041C, strain sdh2, hits give low values 0.55 | S. cerevisiae deletion strains, locus YLR027C, strain aat2, hits give low values 0.254 | S. cerevisiae deletion strains, locus YLR039C, strain RIC1, hits give low values 0.127 | S. cerevisiae deletion strains, locus YLR058C, strain SHM2, hits give low values 0.104 | S. cerevisiae deletion strains, locus YLR102C, strain apc9, hits give low values 0.214 | S. cerevisiae deletion strains, locus YLR113W, strain HOG1, hits give low values 0.3 | S. cerevisiae deletion strains, locus YLR221C, strain rsa3, hits give low values 0.337 | S. cerevisiae deletion strains, locus YLR258W, strain gsy2, hits give low values 0.343 | S. cerevisiae deletion strains, locus YLR262C, strain YPT6 (second series), hits give low values 0.146 | S. cerevisiae deletion strains, locus YLR268W, strain sec22, hits give low values 0.191 | S. cerevisiae deletion strains, locus YLR320W, strain mms22, hits give low values 0.22 | S. cerevisiae deletion strains, locus YLR342W, strain FKS1 (second series), hits give low values 0.139 | S. cerevisiae deletion strains, locus YLR342W, strain FKS1, hits give low values 0.43 | S. cerevisiae deletion strains, locus YLR371W, strain rom2, hits give low values 0.186 | S. cerevisiae deletion strains, locus YLR418C, strain cdc73, hits give low values 0.125 | S. cerevisiae deletion strains, locus YML016C, strain PPZ1, hits give low values 0.438 | S. cerevisiae deletion strains, locus YML032C, strain rad52, hits give low values 0.315 | S. cerevisiae deletion strains, locus YML120C, strain ndi1, hits give low values 0.235 | S. cerevisiae deletion strains, locus YML124C, strain tub3, hits give low values 0.241 | S. cerevisiae deletion strains, locus YMR078C, strain ctf18, hits give low values 0.211 | S. cerevisiae deletion strains, locus YMR129W, hits give low values 0.692 | S. cerevisiae deletion strains, locus YMR205C, strain PFK2, hits give low values 0.305 | S. cerevisiae deletion strains, locus YMR223W, strain ubp8, hits give low values 0.21 | S. cerevisiae deletion strains, locus YMR307W, strain GAS1, hits give low values 0.179 | S. cerevisiae deletion strains, locus YNL067W, strain RPL9B, hits give low values 0.279 | S. cerevisiae deletion strains, locus YNL071W, strain lat1, hits give low values 0.13 | S. cerevisiae deletion strains, locus YNL128W, strain TEP1, hits give low values 0.205 | S. cerevisiae deletion strains, locus YNL183C, strain NPR1, hits give low values 0.627 | S. cerevisiae deletion strains, locus YNL209W, strain ssb2, hits give low values 0.689 | S. cerevisiae deletion strains, locus YNL233W, strain BNI4, hits give low values 0.0951 | S. cerevisiae deletion strains, locus YNL250W, strain rad50, hits give low values 0.786 | S. cerevisiae deletion strains, locus YNL271C, strain bni1, hits give low values 0.74 | S. cerevisiae deletion strains, locus YNL298W, strain CLA4, hits give low values 0.636 | S. cerevisiae deletion strains, locus YNL307C, strain MCK1, hits give low values 0.0705 | S. cerevisiae deletion strains, locus YNL322C, strain KRE1, hits give low values 0.0898 | S. cerevisiae deletion strains, locus YNR052C, strain pop2, hits give low values 0.313 | S. cerevisiae deletion strains, locus YOL006C, strain TOP1, hits give low values 0.227 | S. cerevisiae deletion strains, locus YOL147C, strain pex11, hits give low values 0.131 | S. cerevisiae deletion strains, locus YOR001W, strain rrp6, hits give low values 0.556 | S. cerevisiae deletion strains, locus YOR061W, strain CKA2, hits give low values 0.173 | S. cerevisiae deletion strains, locus YOR069W, strain VPS5, hits give low values 0.372 | S. cerevisiae deletion strains, locus YOR070C, strain gyp1, hits give low values 0.157 | S. cerevisiae deletion strains, locus YOR080W, strain dia2, hits give low values 0.685 | S. cerevisiae deletion strains, locus YOR083W, strain WHI5, hits give low values 0.424 | S. cerevisiae deletion strains, locus YOR106W, strain vam3, hits give low values 0.274 | S. cerevisiae deletion strains, locus YOR136W, strain idh2, hits give low values 0.287 | S. cerevisiae deletion strains, locus YOR144C, strain elg1, hits give low values 0.295 | S. cerevisiae deletion strains, locus YOR184W, strain ser1, hits give low values 0.134 | S. cerevisiae deletion strains, locus YOR231W, strain MKK1, hits give low values 0.366 | S. cerevisiae deletion strains, locus YOR265W, strain rbl2, hits give low values 0.31 | S. cerevisiae deletion strains, locus YOR270C, strain vph1, hits give low values 0.632 | S. cerevisiae deletion strains, locus YOR290C, strain snf2, hits give low values 0.712 | S. cerevisiae deletion strains, locus YOR316C, strain cot1, hits give low values 0.263 | S. cerevisiae deletion strains, locus YPL051W, strain arl3, hits give low values 0.322 | S. cerevisiae deletion strains, locus YPL106C, strain sse1, hits give low values 0.815 | S. cerevisiae deletion strains, locus YPL240C, strain hsp82, hits give low values 0.29 | S. cerevisiae deletion strains, locus YPL241C, strain CIN2, hits give low values 0.166 | S. cerevisiae deletion strains, locus YPL256C, strain CLN2, hits give low values 0.521 | S. cerevisiae deletion strains, locus YPR119W, strain clb2, hits give low values 0.187 | S. cerevisiae deletion strains, locus YPR163C, strain tif3, hits give low values 0.187 | S. cerevisiae deletion strains, locus YPR167C, strain met16, hits give low values 0.139 | S. cerevisiae deletion strains, strain wtn01, hits give low values 0.132 | S. cerevisiae strains, strain wild type, hits give low values 0.0726
inactive: S. cerevisiae deletion strains, locus YKL068W, hits give low values 1.03 | S. cerevisiae deletion strains, locus YKR026C, strain gcn3, hits give low values 0.993 | S. cerevisiae deletion strains, locus YLR357W, strain rsc2, hits give low values 1.14 | S. cerevisiae deletion strains, locus YLR370C, strain arc18, hits give low values 1.06 | S. cerevisiae deletion strains, locus YLR384C, strain iki3, hits give low values 1.01 | S. cerevisiae deletion strains, locus YMR058W, strain fet3, hits give low values 0.968 | S. cerevisiae deletion strains, locus YMR125W, strain sto1, hits give low values 0.928 | S. cerevisiae deletion strains, locus YMR231W, strain pep5, hits give low values 0.93 | S. cerevisiae deletion strains, locus YNL248C, strain rpa49, hits give low values 0.989 | S. cerevisiae deletion strains, locus YNL322C, strain KRE1 (second series), hits give low values 1.03 | S. cerevisiae deletion strains, locus YNR049C, strain mso1, hits give low values 0.994 | S. cerevisiae deletion strains, locus YOL012C, strain htz1 0.469 | S. cerevisiae deletion strains, locus YPL078C, strain atp4, hits give low values 0.925 | S. cerevisiae deletion strains, locus YPR141C, strain kar3, hits give low values 1.01
